In PubChem BioAssay:
The source made the active and inactive calls. Unless noted, how the calls were made is not given here.

Legend:
[1] = test system: Wnt5a (protein binding on small-molecule microarray); experiment: small molecules binding Wnt5a protein – biophysical, small-molecule microarray, 635/667 nm fluorescence, primary screen (AID 1142); conditions: 635 nm fluorescence, higher = more signal;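 further: fluorescence read at 667 nm with signal to noise per printed feature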
[2] = ATP-based viability of Huh7 replicon cells – cell-based, CellTiter-Glo luminescence, basal, 48 h, cytotoxicity control for HCV replication inhibitor project, primary screen (AID 1143); conditions: higher = more signal, called active from +8 up or from −8 down;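 further: Huh7 hepatoma cells carrying a hepatitis C replication reporter with no stimulus; test concentration not given here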
[3] = Pseudomonas biofilm growth suppression – PAO1 strain, BacTiter-Glo luminescence, LB-PBS, primary screen (AID 1144); conditions: P. aeruginosa PAO1 biofilm, 12 h, higher = more signal
[4] = basal CRE-LacZ reporter activity in PC12 – cell-based, unstimulated, primary screen (AID 1145); conditions: no forskolin, luminescence, 4.5 h, higher = more signal, called active from +8 up or from −8 down
[5] = forskolin-driven CRE-LacZ activity in PC12 – cell-based, CRE-LacZ reporter, forskolin-stimulated, primary screen (AID 1146); conditions: luminescence, 4.5 h, higher = more signal, called active from +8 up or from −8 down;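 further: PC12 cells with 6xCRE LacZ reporter stimulated by forskolin 10 µM; beta-galactosidase reporter signal reflecting CREB driven transcription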
[6] = biological target: Streptavidin (Streptomyces avidinii) (UniProt P22629); experiment: compounds binding control protein streptavidin – biophysical, small-molecule microarray, 635/667 nm fluorescence, artefact control for SMM compound annotation, primary screen (AID 1147); conditions: higher = more signal;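 further: signal reflects streptavidin binding to arrayed compounds as a control protein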
[7] = probe aInhba binding on compound microarray – biochemical, small-molecule microarray, 635/667 nm fluorescence, primary screen (AID 1148); conditions: higher = more signal;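 further: score merges 667nm spot fluorescence with signal-to-noise for antibody binding to printed compounds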
Torsin-1A (Homo sapiens) [8] = biological target: Torsin-1A (Homo sapiens) (UniProt O14656); experiment: TOR1A wild-type binding on microarray – cell lysate, small-molecule microarray, lysate, 635/667 nm, primary screen (AID 1149); conditions: COS7 hTOR1A-WT lysate, 635 nm fluorescence, higher = more signal
Torsin-1A (Homo sapiens) [9] = biological target: Torsin-1A (Homo sapiens) (UniProt O14656); experiment: torsin A mutant lysate binding on microarrays – cell lysate, small-molecule microarray, COS7 lysate, 635/667 nm fluorescence, primary screen (AID 1150); conditions: COS7 hTOR1A mutant lysate, 635 nm fluorescence, higher = more signal;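 further: score pools 667 nm emission and signal to noise measuring lysate protein binding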
[10] = test system: Sonic hedgehog protein (Shh); experiment: Sonic hedgehog microarray binding compounds – biochemical, small-molecule microarray, 635/667 nm fluorescence, primary screen (AID 1151); conditions: 635 nm fluorescence, higher = more signal;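 further: Shh protein binding to compounds spotted on small-molecule microarray slides; score combines spot fluorescence intensity with signal-to-noise across triplicate slides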
[11] = optical density shifts of acrAB sulA E. coli – strain DRC41, OD650, 48 h, E. coli filamentation inducer project, primary screen (AID 1152); conditions: higher = more signal, called active from +8 up or from −8 down;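 further: E. coli MC1000 strain DRC41 lacking acrAB efflux pump and sulA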
[12] = probe aLefty1 binding on compound microarray – biochemical, small-molecule microarray, 635/667 nm fluorescence, primary screen (AID 1153); conditions: higher = more signal;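 further: score merges spot fluorescence with signal-to-noise ratio from the scanned slide images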
[13] = plasmodial surface anion channel blockers, osmotic lysis – cell-based, P. falciparum Indochina, OD700, 1 h, primary screen (AID 1154); conditions: P. falciparum Indochina infected RBC osmotic lysis, higher = more signal, called active from +8 up or from −8 down
[14] = plasmodial surface anion channel blockers, osmotic lysis – cell-based, P. falciparum Indochina, OD700, 2 h, primary screen (AID 1155);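 further: lysis reports solute entry through the parasite surface anion channel PSAC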; conditions: P. falciparum Indochina infected erythrocytes, higher = more signal, called active from +8 up or from −8 down
[15] = changes in parasitized red cell lysis, either direction – P. falciparum Indochina, OD700, 3 h, PSAC antagonist project, primary screen (AID 1156); conditions: P. falciparum-infected erythrocytes, osmotic lysis, higher = more signal, called active from +8 up or from −8 down
[16] = plasmodial surface anion channel blockers, osmotic lysis – cell-based, P. falciparum Indochina, OD700, 18 h, primary screen (AID 1157); conditions: P. falciparum Indochina infected erythrocytes, osmotic lysis OD700, 18 h; higher = more signal, called active from +8 up or from −8 down
[17] = S6 kinase pathway phospho-S6 level changes – cell-based, A549, cytoblot, luminescence, serum-stimulated, primary screen (AID 1158); conditions: 5 h, higher = more signal;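 further: serum-stimulated A549 lung adenocarcinoma cells; signal is phosphorylated S6 detected by cytoblot immunostaining with HRP secondary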
[18] = biological target: NADPH oxidase 2 (Homo sapiens) (UniProt P04839); experiment: compounds shifting NOX2 Amplex Red fluorescence – cell-based, HEK293-NOX2, PMA-stimulated, NOX inhibitor project, primary screen (AID 1159); conditions: 45 min, higher = more signal, called active from +8 up or from −8 down; further: test concentration not given here
[19] = biological target: NADPH oxidase 4 (Homo sapiens) (UniProt Q9NPH5); experiment: compounds shifting NOX4 Amplex Red fluorescence – cell-based, HEK293-NOX4, tetracycline-induced, NOX inhibitor project, primary screen (AID 1160); conditions: HEK293-NOX4, Amplex Red H2O2 fluorescence, 45 min; higher = more signal, called active from +8 up or from −8 down
[20] = biological target: NADPH oxidase 5 (Homo sapiens) (UniProt Q96PH1); experiment: compounds shifting NOX5 Amplex Red fluorescence – cell-based, HEK293-NOX5, NOX inhibitor project, primary screen (AID 1161); conditions: HEK293-NOX5, ionomycin, 45 min, higher = more signal
NADPH oxidase 5 (Homo sapiens), sequence (Q96PH1 whole entry, looked up): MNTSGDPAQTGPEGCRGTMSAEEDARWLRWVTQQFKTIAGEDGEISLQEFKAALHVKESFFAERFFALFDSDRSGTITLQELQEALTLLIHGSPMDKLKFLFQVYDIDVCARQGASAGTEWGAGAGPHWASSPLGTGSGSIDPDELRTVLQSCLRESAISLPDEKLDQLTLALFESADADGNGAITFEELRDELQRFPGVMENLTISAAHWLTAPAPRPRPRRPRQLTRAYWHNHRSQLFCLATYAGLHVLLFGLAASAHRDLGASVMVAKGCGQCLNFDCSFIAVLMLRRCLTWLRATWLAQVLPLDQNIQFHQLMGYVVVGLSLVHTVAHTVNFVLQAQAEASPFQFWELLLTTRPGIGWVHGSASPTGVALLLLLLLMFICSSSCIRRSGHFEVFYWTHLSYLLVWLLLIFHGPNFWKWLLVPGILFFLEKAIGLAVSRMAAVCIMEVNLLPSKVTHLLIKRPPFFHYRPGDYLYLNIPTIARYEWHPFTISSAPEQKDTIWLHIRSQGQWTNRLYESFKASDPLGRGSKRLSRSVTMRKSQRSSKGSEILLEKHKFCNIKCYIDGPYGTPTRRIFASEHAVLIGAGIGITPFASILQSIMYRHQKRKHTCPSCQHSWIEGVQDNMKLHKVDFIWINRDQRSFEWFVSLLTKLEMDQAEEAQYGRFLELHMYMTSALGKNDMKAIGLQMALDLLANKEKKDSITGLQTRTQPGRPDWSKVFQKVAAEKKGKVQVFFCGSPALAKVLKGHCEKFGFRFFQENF

Torsin-1A (Homo sapiens), sequence (O14656 whole entry, looked up): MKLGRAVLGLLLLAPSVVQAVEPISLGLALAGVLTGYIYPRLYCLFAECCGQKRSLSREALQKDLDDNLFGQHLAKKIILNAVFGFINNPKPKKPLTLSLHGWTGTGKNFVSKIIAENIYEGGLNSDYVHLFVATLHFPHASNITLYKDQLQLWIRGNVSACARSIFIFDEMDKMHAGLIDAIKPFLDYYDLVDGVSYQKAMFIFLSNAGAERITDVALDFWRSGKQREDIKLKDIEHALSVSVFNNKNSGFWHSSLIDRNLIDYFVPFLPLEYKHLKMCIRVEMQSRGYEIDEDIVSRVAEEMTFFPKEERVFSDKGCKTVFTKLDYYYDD
NADPH oxidase 4 (Homo sapiens), sequence (Q9NPH5 whole entry, looked up): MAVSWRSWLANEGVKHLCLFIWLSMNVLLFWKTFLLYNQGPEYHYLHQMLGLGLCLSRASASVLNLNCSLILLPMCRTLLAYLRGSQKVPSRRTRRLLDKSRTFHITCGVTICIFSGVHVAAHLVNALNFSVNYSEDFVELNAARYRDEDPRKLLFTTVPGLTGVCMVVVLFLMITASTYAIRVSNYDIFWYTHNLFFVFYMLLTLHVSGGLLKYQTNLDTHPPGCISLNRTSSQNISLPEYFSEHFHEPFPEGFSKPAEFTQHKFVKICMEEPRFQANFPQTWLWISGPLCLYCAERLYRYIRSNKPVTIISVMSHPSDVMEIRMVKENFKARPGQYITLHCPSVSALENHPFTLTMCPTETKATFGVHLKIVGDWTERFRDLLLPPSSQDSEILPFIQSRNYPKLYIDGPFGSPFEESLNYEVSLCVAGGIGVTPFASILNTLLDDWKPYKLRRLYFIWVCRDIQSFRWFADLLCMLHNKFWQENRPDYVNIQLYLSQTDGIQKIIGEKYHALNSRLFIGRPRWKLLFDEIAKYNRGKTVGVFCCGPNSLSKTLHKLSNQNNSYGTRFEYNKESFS
Streptavidin (Streptomyces avidinii), sequence (P22629 whole entry, looked up): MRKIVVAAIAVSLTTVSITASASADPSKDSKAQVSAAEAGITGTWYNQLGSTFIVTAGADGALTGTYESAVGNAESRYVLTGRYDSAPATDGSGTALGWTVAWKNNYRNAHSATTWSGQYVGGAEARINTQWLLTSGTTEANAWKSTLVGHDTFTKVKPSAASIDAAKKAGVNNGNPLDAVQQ
NADPH oxidase 2 (Homo sapiens), sequence (P04839 whole entry, looked up): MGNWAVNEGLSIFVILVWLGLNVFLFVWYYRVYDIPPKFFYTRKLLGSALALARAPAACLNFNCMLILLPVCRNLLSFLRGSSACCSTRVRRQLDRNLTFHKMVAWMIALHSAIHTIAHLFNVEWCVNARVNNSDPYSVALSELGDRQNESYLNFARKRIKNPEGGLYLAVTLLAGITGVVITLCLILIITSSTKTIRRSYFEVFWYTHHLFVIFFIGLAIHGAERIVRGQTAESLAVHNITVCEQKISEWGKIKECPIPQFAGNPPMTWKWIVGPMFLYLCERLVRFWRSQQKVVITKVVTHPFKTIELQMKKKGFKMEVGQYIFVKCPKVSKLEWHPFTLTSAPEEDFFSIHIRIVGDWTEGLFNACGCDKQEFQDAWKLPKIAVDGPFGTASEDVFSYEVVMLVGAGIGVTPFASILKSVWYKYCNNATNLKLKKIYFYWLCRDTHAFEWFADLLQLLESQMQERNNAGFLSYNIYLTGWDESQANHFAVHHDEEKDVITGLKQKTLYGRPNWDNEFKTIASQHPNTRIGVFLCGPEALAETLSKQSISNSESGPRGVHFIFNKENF

SMILES	composite z-score [1]	z-score [2]	z-score [3]	z-score [4]	z-score [5]	composite z-score [6]	composite z-score [7]	composite z-score (Torsin-1A (Homo sapiens) [8])	composite z-score (Torsin-1A (Homo sapiens) [9])	composite z-score [10]	z-score [11]	composite z-score [12]	z-score [13]	z-score [14]	z-score [15]	z-score [16]	z-score [17]	z-score [18]	z-score [19]	z-score [20]
O=C(NC1CC1)[C@@H]1c2ccccc2C(=O)N(Cc2ccc(OC(F)(F)F)cc2)[C@H]1c1ccc(CO)cc1	0.227	-2.05 (inactive)	-1.32 (inactive)	0.441 (inactive)	-0.673 (inactive)	-0.894	-0.176	-0.0394	0.136	0.391	0.93 (inactive)	0.118	1.49 (inactive)	-0.538 (inactive)	2.44 (inactive)	-1.2 (inactive)	0.358	0.0746 (inactive)	-0.866 (inactive)	-0.523
COC(=O)[C@@]1(Cc2ccc(OC)cc2)[C@H]2c3cc(C(=O)N4CCCC4)n(CCn4cc([N+](=O)[O-])nc4C)c3C[C@H]2CN1C(=O)c1ccccc1	1.94	-0.798 (inactive)	-0.245 (inactive)	0.779 (inactive)	0.861 (inactive)	2.22	1.84	-0.236	1.75	-0.455	-2.21 (inactive)	2.16	2.38 (inactive)	0.0212 (inactive)	0.217 (inactive)	0.543 (inactive)	-0.108	0.54 (inactive)	-1.39 (inactive)	-2.54
COC(=O)[C@@]1(Cc2ccccc2)[C@H]2c3cc(C(=O)N(C)C)n(CCO)c3C[C@H]2CN1C(=O)c1ccccc1	0.518	0.254 (inactive)	0.409 (inactive)	0.583 (inactive)	-0.609 (inactive)	2.16	0.329	-0.212	0.133	-0.611	-1.65 (inactive)	0.188	-0.469 (inactive)	0.19 (inactive)	-0.0157 (inactive)	0.57 (inactive)	-0.935	0.714 (inactive)	0.111 (inactive)	-0.912
C=C(COC)C(=O)CC[C@@H](OC(C)=O)c1ccccc1OCCO	0.866	-2.43 (inactive)	-0.787 (inactive)	1.54 (inactive)	8.39 (active)	-0.507	-0.0403	0.135	1.05	2.32	0.929 (inactive)	-0.152	1.73 (inactive)	-0.91 (inactive)	-0.0421 (inactive)	-1.95 (inactive)	0.846	-1.51 (inactive)	0.146 (inactive)	-1.38
[N-]=[N+]=Nc1ccccc1C[C@@]1(C(=O)NCc2ccccc2)N=C(c2ccc(OCCCO)cc2)O[C@@H]1c1ccccc1N=[N+]=[N-]	0.897	-5.79 (inactive)	-0.424 (inactive)	0.596 (inactive)	-2.3 (inactive)	0.905	0.767	0.123	0.388	0.473	0.0484 (inactive)	0.399	31.4 (active)	24.3 (active)	2.08 (inactive)	0.984 (inactive)	1.38	-4.79 (inactive)	-2.16 (inactive)	-1.67
CN1C(=O)C2C(C1=O)C1C=C(CCCO)C2C(C2CC2)N1Cc1cccc(OC(F)(F)F)c1 (stereo not given)	-0.317	-0.591 (inactive)	0.55 (inactive)	-0.348 (inactive)	1.3 (inactive)	0.851	-0.101	1.03	1.76	-0.525	-0.771 (inactive)	-0.295	1.34 (inactive)	0.505 (inactive)	0.627 (inactive)	0.402 (inactive)	-0.546	0.561 (inactive)	0.568 (inactive)	1.2
COc1cc(C(O)C2C=CC3C(=O)N(c4ccccc4)C(=O)C3N2Nc2ccccc2)cc(OC)c1OC (stereo not given)	0.575	-0.685 (inactive)	-0.983 (inactive)	-0.322 (inactive)	0.226 (inactive)	1.39	0.38	-0.327	-0.0996	-0.277	-0.915 (inactive)	0.501	26.2 (active)	12.1 (active)	1.18 (inactive)	1.73 (inactive)	-0.817	-1.61 (inactive)	-3.49 (inactive)	-3.2
CCOC(=O)C[C@H]1[C@H](OC(=O)Cc2ccc3c(c2)OCO3)[C@@H](NC(=O)c2ccc3ccccc3n2)c2cc(OCCCO)ccc2N1C(=O)Cc1ccc(OC)cc1	0.0586	-1.01 (inactive)	-0.885 (inactive)	3.29 (inactive)	0.637 (inactive)	0.417	-0.101	0.509	0.744	0.902	2.14 (inactive)	-0.0573	21.8 (active)	5.31 (inactive)	-0.997 (inactive)	0.0217 (inactive)	2.03	-1.47 (inactive)	0.824 (inactive)	0.159
O=C1N(CCS(=O)(=O)c2ccccc2)c2ccccc2C[C@]12N=C(c1ccc(OCCCO)cc1)O[C@@H]2c1ccccc1	0.553	-1.62 (inactive)	0.851 (inactive)	0.0219 (inactive)	-1.4 (inactive)	0.404	0.0944	0.903	1.41	0.372	-0.499 (inactive)	0.732	26.3 (active)	18.6 (active)	1.85 (inactive)	2.95 (inactive)	-0.18	-0.304 (inactive)	0.615 (inactive)	0.627
